CHO-K1 Ca ag: M1 agonist counterscreen hit in parental CHO-K1 cells | activation, % at 3 µM | Fluo-8 calcium fluorescence; scaled to maximal ATP response, vehicle zero | hit rate 0.48% among 360,000; in the data active means activation above about 15%;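 further: untransfected CHO-K1 host cells lacking M1 receptor as counterscreen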
CHRM1 PAM: human CHRM1 positive allosteric modulation; P11229; hit rate 0.088% among 360,000; CHO-K1 hM1, Fluo-8 calcium fluorescence, ACh EC20; 0% = ACh EC20, 100% = maximal ACh; AID 588819; activation, % at 3 µM; in the data active means activation above about 19%, passing the limit was not always enough
Target sequence (P11229 whole entry, looked up): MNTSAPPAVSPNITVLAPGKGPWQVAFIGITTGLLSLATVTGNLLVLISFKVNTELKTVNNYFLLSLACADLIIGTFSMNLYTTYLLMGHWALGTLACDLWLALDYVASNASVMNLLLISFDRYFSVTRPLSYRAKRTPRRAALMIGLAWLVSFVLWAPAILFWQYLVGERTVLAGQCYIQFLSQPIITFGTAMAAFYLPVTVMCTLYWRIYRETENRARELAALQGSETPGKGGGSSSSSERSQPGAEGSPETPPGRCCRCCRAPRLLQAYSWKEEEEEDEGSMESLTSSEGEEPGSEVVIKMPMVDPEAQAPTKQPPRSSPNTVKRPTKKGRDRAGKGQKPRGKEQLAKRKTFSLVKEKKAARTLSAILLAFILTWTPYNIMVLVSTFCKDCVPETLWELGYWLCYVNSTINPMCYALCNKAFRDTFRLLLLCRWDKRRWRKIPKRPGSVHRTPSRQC
CHO-K1 Ca antag: nonselective inhibitor or artifact in parental CHO-K1 cells | ATP-induced calcium, Fluo-8 fluorescence | inhibition, % at 3 µM | hit rate 0.6% among 360,000;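 active means inhibition above a per-plate cutoff, the plate's mean sample inhibition plus 3 SD, cut at about 24% in these data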;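 further: 0% = DMSO plus EC80 ATP and 100% = DMSO alone without ATP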
M1 ag: agonists of human M1 muscarinic receptor; activation, % at 3 µM; CHO-K1 hM1, Fluo-8 calcium fluorescence, agonist mode; 0% DMSO, 100% acetylcholine EC100; P11229; hit rate 0.33% among 360,000;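 active means activation above the run's mean compound activation plus 3 SD, cut at about 16% in these data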;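 further: peak over basal fluorescence ratio within a 140 s kinetic read after compound addition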
M1 PAM parental: nonselective activator or artifact in parental CHO-K1 calcium assay. ATP EC20, Fluo-8 calcium fluorescence; 0% at ATP EC20, 100% at ATP max. activation, % at 3 µM. hit rate 0.02% among 360,000. AID 602247;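 active means activation above the run cutoff, the mean activation of all test compounds plus 3 SD, cut at about 40% in these data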;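 further: peak over basal fluorescence ratio in a 140 s read after ATP addition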
CHRM1 antagonist: human CHRM1 antagonism | P11229 | CHO-K1 hM1, Fluo-8 calcium fluorescence, ACh EC80 antagonist | inhibition, % at 3 µM | hit rate 1.3% among 360,000;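 active means percent inhibition above its own plate's cutoff, namely the mean of that plate's compound wells plus 3 SD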;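 further: peak over basal fluorescence ratio during 140 s after agonist addition; 0% = ACh EC80 plus DMSO and 100% = DMSO alone without agonist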
An asterisk follows results filed as active; . = no result given. An excerpt weighted towards active compounds, which were near 2.3% of everything screened.

SMILES	CHO-K1 Ca ag	CHRM1 PAM	CHO-K1 Ca antag	M1 ag	M1 PAM parental	CHRM1 antagonist
C[C@H](CO)N1C[C@H](C)[C@H](CN(C)C(=O)Nc2ccc(C(F)(F)F)cc2)OCc2cnnn2CCCC1=O	1	14	-8	1	16	-22
O=C(COC(=O)c1c2c(nc3ccccc13)CCN(Cc1ccccc1)C2)Nc1c(F)cccc1F	6	-13	2	-2	4	36*
Cc1c(C)n(CCO)c2ncnc(Nc3ccc(F)cc3)c12	2	3	-9	-3	9	43*
COc1ccc(COc2cc(-c3cccc(OC)c3)nc3ccc(NC(=O)c4ccc(N(C)C)cc4)cc23)cc1	0	-23	1	-6	-6	40*
C[C@@H]1CN([C@@H](C)CO)C(=O)c2cc(C#CCN(C)C)cnc2O[C@H]1CN(C)Cc1ccc2c(c1)OCO2	0	-30	-5	-11	2	62*
CCCCN(C(=O)C1CC(=O)N(c2ccc(CC)cc2)C1)c1c(N)n(CCC)c(=O)[nH]c1=O (stereo not drawn)	0	6	-6	-3	20	-9
CNC(C)C(=O)NC(C(=O)NC(C)C(=O)Nc1cccc2ccccc12)C(C)C (stereo not drawn)	0	2	-7	-3	14	-9
COc1cccc(-n2c([S-])c(C(=O)Nc3ccc(S(=O)(=O)N4CCOCC4)cc3)[n+]3cc(C(N)=O)ccc23)c1	0	2	-14	-4	9	-8
O=C(Nc1nccs1)c1ncc(Cl)c(Cl)c1Cl	0	-3	9	-6	8	6
Cc1ccc(NC(N)=S)cc1C	0	7	8	-4	12	-2
CCOC(=O)c1cc(C#N)c(SCC(=O)c2cc(C#N)c(SC)nc2C)nc1C	0	-8	-8	-4	2	20
COC(=O)c1ccc(NC(=S)NC2CC3CCC2C3)cc1 (stereo not drawn)	16*	-6	13	-4	11	17
COc1cc(C(=O)Nc2ccc(Oc3ncnc4sc(-c5ccccc5)cc34)cc2)cc(OC)c1OC	0	-3	-3	-5	-6	10
CCOc1ccc2ncc(S(=O)(=O)c3ccc(C)cc3)c(N3CCC4(CC3)OCCO4)c2c1	4	-19	-1	-5	17	35*
O=S(=O)([O-])CCC[N+]1(CC#Cc2ccccc2)CCCCC1	1	2	-13	-3	16	-3
COCCn1c(CN2CCN(c3ccccc3)CC2)nc2c1c(=O)n(C)c(=O)n2C	0	-13	-9	-5	0	33*
CCn1c(CCn2ccnc2C)n[nH]c1=S	1	-16	-18	28*	6	30
Cc1ccn2c(=O)c(NC(=O)c3cccs3)c(C)nc2c1	3	29*	-6	3	5	-27
O=C(NCCCn1ccnc1)C1c2ccccc2Oc2ccccc21	0	-25	13	-6	19	24*
CC(C)N1CCC(C)(C(=O)Nc2ccc(Cl)c(Cl)c2)C1 (stereo not drawn)	1	3	0	-8	13	-8
CCN(Cc1ccncc1)C(=O)c1ccccc1NS(=O)(=O)c1ccc(Br)cc1	0	2	10	-5	-16	-5
O=C(Cn1nnc2ccccc2c1=O)NCC1CCC(C(=O)O)CC1 (stereo not drawn)	18*	12	3	8	11	-11
CC1(C)Cc2c(sc(NC(=O)c3ccc(Br)o3)c2C#N)CO1	0	7	25*	-1	-8	-2
COc1ccc(C(CNc2nc(-c3cccnc3)nc3ccccc23)N(C)C)cc1 (stereo not drawn)	3	-31	4	-11	4	33*
Cc1nn(Cc2ccccc2)c(Cl)c1/C=C/C(=O)OC(C(=O)NC(N)=O)C(C)C (stereo not drawn)	1	-17	-7	-7	11	15
SMILES	CHO-K1 Ca ag	CHRM1 PAM	CHO-K1 Ca antag	M1 ag	M1 PAM parental	CHRM1 antagonist
Cc1ccc(/C=C/C(=O)Nc2sc3c(c2C#N)CCCC3)o1	-1	14	38*	0	-17	-4
CCOC(=O)c1ccc(NC(=O)N2CCN(c3cccc(OC)c3)CC2)cc1	13	-7	-3	-1	2	44*
COc1ccc(N(CC(=O)NCc2cccs2)S(=O)(=O)c2cccc(C)c2)cc1	0	-7	19	-1	-29	7
CCCCCCCCNc1ncnc2ccccc12	11	-11	39*	-2	-6	29*
Cc1nn(Cc2ccc(C(=O)Nc3ccccc3C(F)(F)F)o2)c(C)c1Br	2	-7	2	1	4	6
O=C(CN1CCN(S(=O)(=O)c2ccc(Cl)cc2)CC1)c1ccc(O)c(O)c1	2	27*	-12	-3	1	-22
COCc1cc(C)n(CC(=O)Nc2cc(C)cc(C)c2)c(=O)c1C#N	0	-8	4	-8	-5	10
CC1(O)c2ccccc2C(=O)N1Cc1ccccc1 (stereo not drawn)	-1	6	27*	-7	-6	1
COc1ccccc1Cn1c(=S)[nH]c2cc(C(=O)N3CCC(C(N)=O)CC3)ccc2c1=O	0	6	2	-4	-14	-6
CC[n+]1c(/C=C2\Sc3ccccc3N2C)ccc2cccc(C)c21	19*	-11	31*	22*	8	54*
CCN(CC)CC(O)CN1c2ccccc2Sc2ccccc21 (stereo not drawn)	4	-26	-2	-8	-8	51*
CCSc1nnc(NC(=O)CC)s1	0	4	-5	16*	18	-3
CCC(Sc1nc2ncccc2[nH]1)C(=O)N1CCOCC1 (stereo not drawn)	0	16	-7	-2	21	-17
CC(Sc1nnc(-c2ccco2)n1C)C(=O)Nc1nccs1 (stereo not drawn)	1	6	3	-4	1	-7
O=c1oc2ccc3ccccc3c2cc1-c1nnc(-c2ccccc2)o1	0	-3	3	-5	-3	2
CCSc1nnc(NC(=O)c2ccccc2C)s1	1	-12	-7	-6	13	53*
